Reference: PubChem BioAssay AID1307 (SRMLSC, 2008)
The campaign covered roughly 1,200 compounds. Fewer than 10 were called active. These entries were drawn from the full list. Entries with a potency or affinity are not part of this list. Values without a mark were called inactive.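 How the source made its calls: active means inhibition reaching a set limit at one or more tested concentrations; inactive means inhibition under that limit at every dose.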

experiment: yeast RAM network inhibitors, dose response, S. cerevisiae (AID 1307);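 further: 0% = DMSO vehicle wells and 100% = 10 µM 1-NA-PP1 control; higher inhibition means more yeast growth since RAM block rescues cells from 5-FOA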; conditions: S. cerevisiae RAM network URA3 reporter, 5-FOA growth OD615, stronger effect = higher value, yeast express analog-sensitive mutant Cbk1 kinase; at 100 µM unless noted

SMILES	max inhibition
CCCCc1ccc(-c2csc(/C(C#N)=C/c3ccc(C)o3)n2)cc1	4.24%
CCC(C)c1ccc(NC(=S)NCc2ccccc2OC)cc1 (stereo unspecified)	5.65%
CCCCC(=O)Nc1ccccc1C(=O)OCC(=O)c1ccc2c(c1)OCCO2	2.31% [at 0.196 µM]
CCOC(=O)N1CCC(N(CCN(C)C)C(=S)Nc2cccc(SC)c2)CC1	2.41% [at 0.782 µM]
CCCN(CCC)c1nc2ccccc2nc1C(C#N)C(=O)OC(C)COC (stereo unspecified)	2.6%
Cc1ccc(-c2ccc(C(=O)NCc3ccccc3)o2)c2ccccc12	3.65%
CC(C)Oc1cccc(C(=O)NC(=S)Nc2cccc(C(F)(F)F)c2)c1	2.41% [at 0.782 µM]
O=C(CN(C(=O)CSc1nnc(COc2ccccc2)o1)c1ccc(F)cc1)NC1CCCC1	2.82%
Cc1ccccc1OCCC(=O)Nc1cccc(S(=O)(=O)Nc2ccccc2Cl)c1	2.67% [at 0.196 µM]
O=S(=O)(NCCSCc1ccc(Cl)cc1Cl)c1ccc2c(c1)OCCO2	2.05% [at 12.5 µM]
CCCCCOP(=O)(OCCCCC)C1(NS(=O)(=O)c2ccccc2)C=CC(=O)c2ccccc21 (stereo unspecified)	2.83%
COc1ccccc1OCC(=O)Nc1ccc(CSc2ccccc2)cc1C	1.56% [at 25 µM]
Cc1ccc(-n2c(SCC(=O)Nc3cccc(S(=O)(=O)NC4=NCCCCC4)c3)nc3ccccc3c2=O)cc1C	11%
CC(C)=CCC/C(C)=C/Cc1c(O)ccc(C(=O)/C=C/c2ccc(O)cc2)c1O	5.39%
CCOc1ccc2nc(SCC(=O)c3ccccc3)sc2c1	3% [at 0.196 µM]
COc1ccc(/C=C2\SC(=S)N(CC(=O)OCC(=O)Nc3ccc([N+](=O)[O-])cc3OC)C2=O)cc1	8.9%
C=CCc1cccc(/C=N/NC(=O)C(C)Nc2ccc(C)cc2)c1O (stereo unspecified)	2.46% [at 0.782 µM]
CCOc1cccc(-c2csc(C3COc4ccccc4O3)n2)c1 (stereo unspecified)	5.04% [at 50 µM]
COc1ccc2c(C)cc(SCC(=O)c3ccc4c(c3)OCO4)nc2c1	4.01%
FC(F)(F)c1nc(N2CCN(c3ccccc3)CC2)nc2c1CCCCC2	3.63%
CCOC(=O)c1c(C)[nH]c(C)c1C(=O)COC(=O)/C=C/c1ccc(Cl)cc1	2.07% [at 0.391 µM]
CCSC1=N/C(=C\c2ccc(-c3ccccc3[N+](=O)[O-])o2)C(=O)S1	5.47% [at 25 µM]
CC1CCCN(C(=O)C(C)Sc2nc(-c3ccccc3)cc(C(F)(F)F)n2)C1 (stereo unspecified)	3.6% [at 25 µM]
CCc1ccc(OCC(=O)N2c3ccccc3CCc3ccccc32)cc1	2.64% [at 3.125 µM]
Fc1ccc(CSc2nnc(Cc3sc(-c4ccccc4)nc3-c3ccccc3)o2)cc1	5.66%
O=C(Nc1ccccc1)C1=C[C@H](C2CCCCC2)C[C@H](OCc2ccc(CO)cc2)O1	4.12%

SMILES	max inhibition
CCCNS(=O)(=O)c1ccc(CCC(=O)Nc2cc(Cl)ccc2Oc2ccccc2)cc1	1.73%
Cc1cccc(NC(=O)/C(C#N)=C/c2ccc(Sc3ccccc3)o2)c1C	10.5%
CC(C)Oc1ccccc1OCCCCn1cnc2ccccc2c1=O	2.35% [at 6.25 µM]
Cc1ccc(-c2csc(N(CC3CCCO3)C(=O)c3ccco3)n2)cc1 (stereo unspecified)	1.93% [at 12.5 µM]
OCCNc1nc(SCc2ccccc2)nc2sc3c(c12)CCC3	1.56% [at 3.125 µM]
Cc1cc(NC(=O)CSc2nc3ccsc3c(=O)n2Cc2ccccn2)n[nH]1	2.41% [at 12.5 µM]
COC(=O)c1cc2c(ccn2-c2ccc(F)cc2)n1Cc1ccc(OC)cc1	5.52% [at 50 µM]
CCC1(C)CC(CCNS(=O)(=O)c2ccc(C)cc2)(c2ccc(C)cc2)CCO1 (stereo unspecified)	3.04%
Cn1c(N=Nc2ccc(N3CCOCC3)cc2)[n+](C)c2ccccc21	25%
Cc1ccc(SCCNC(=S)Nc2ccc(C)c(C)c2)cc1	4.41% [at 12.5 µM]
Brc1ccc(CSc2nnc(Cc3c[nH]c4ccccc34)o2)cc1	3.66%
CCOCCOC(=O)C(C)Oc1ccc(Oc2nc(Cl)ccc2Cl)cc1 (stereo unspecified)	2.21% [at 25 µM]
CCOc1nc(-c2ccccc2)ccc1-c1noc(COc2ccccc2)n1	3.61% [at 50 µM]
Cc1ccccc1OCC(=O)OCC(=O)c1ccc(OCc2ccccc2)cc1	4.85% [at 50 µM]
COc1ccccc1C(NC(=O)C1CCCCC1)c1c(O)ccc2ccccc12 (stereo unspecified)	5.27%
CCCCC1(Cc2cccc([N+](=O)[O-])c2)C(=O)N(c2ccccc2)N(c2ccccc2)C1=O	4.01% [at 50 µM]
O=C(COC(=O)CCCNC(=O)c1ccc(Cl)cc1)Nc1cc(Cl)c(Cl)cc1Cl	3.97% [at 50 µM]
COc1ccc(C(=O)/C=C/Nc2ccc(S(=O)(=O)Nc3ncccn3)cc2)cc1	7.67%
CCCCOc1ccc(S(=O)(=O)Nc2cc(OC)ccc2OC)cc1	3.71% [at 25 µM]
COc1cc2c(=O)n(Cc3ccco3)c(=O)n(CC(=O)c3ccc(Br)cc3)c2cc1OC	3.72% [at 0.196 µM]
Cc1ccc(SCC(=O)Nc2ccc(F)cc2[N+](=O)[O-])cc1C	2.24%
COc1cc(/C=N/Nc2ccc(Cl)cc2)ccc1OC(=O)c1cccs1	2.6% [at 0.391 µM]
COc1ccc(-c2nc(-c3ccc(O)cc3O)cs2)cc1OC	5.02% [at 3.125 µM]
CCOC(=O)c1cc(C#N)c(Oc2cccc(C(F)(F)F)c2)nc1-c1ccccc1	2.36%
CC(=O)Nc1ccc(-c2cc(-c3ccc(NC(C)=O)cc3)nc(-c3ccc(NC(C)=O)cc3)n2)cc1	13.5%
